Drawing on PubChem BioAssay (NCI), this text covers growth for 39 compounds.

Molecules are shown by their SMILES. About 83,000 compounds went through this panel and 20% of them were active in at least one assay; those are over-represented in the sample as a whole.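 Treatment: one concentration, 48 hours, 96-well format. Scoring: percent growth, with anything below 10 considered active.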 Values without a mark were called inactive. Active and inactive are the calls of the source.

The first experiment deals with SK-MEL-28 melanoma. The experiment is described as follows: NCI-60 one-dose screen, 48 h (100 = growth as untreated, 0 = no growth, -100 = all killed). Conditions: 10 µM.
As for `C=C(C(=O)c1ccccc1)C(NC(C)(C)C)c1ccccc1` (stereo not drawn), the growth is 9.1% (active).

For `O=c1c2ccccc2nc(SCCN2CCCCC2)n1CCc1ccccc1`, the growth is 101%.

Take `N=c1c2c(-c3ccccc3)c(-c3ccccc3)n(Cc3ccccc3)c2ncn1CCCO`: the growth was 49.8%.

For the compound `COc1cc(/C=C2\Oc3cc(OCC(=O)c4ccccc4)ccc3C2=O)cc(OC)c1OC`, the growth was 108%.

For `Cc1ccc(NC(=O)CSc2nc3ccccc3c(=O)n2CCc2ccccc2)c(C(=O)O)c1`, the growth was 108%.

Regarding `O=C(Nc1nc2ccc(F)cc2s1)c1cc(-c2ccc(F)cc2)n2nc(-c3ccccc3)cc2n1`, the growth was 58.1%.

For the compound `CN1CCCNc2c(c(=O)c2=O)NCCCN(C)CCCNc2c(c(=O)c2=O)NCCCN(C)CCCNc2c(c(=O)c2=O)NCCCN(C)CCCNc2c(c(=O)c2=O)NCCCN(C)CCCNc2c(c(=O)c2=O)NCCCN(C)CCCNc2c(c(=O)c2=O)NCCCN(C)CCCNc2c(c(=O)c2=O)NCCC1`, the growth is 22.6%.

`CCN1CCC2(CC1)OC(c1ccccc1)C(c1ccccc1)O2` (stereo not drawn): the growth was 107%.

Regarding `O=C(O)c1ccc(Cl)cc1Nc1ccc(F)cc1`, the growth is 86.2%.

With `CCCCCC(=O)c1ccc(OCCCN2CCN(C(=O)OCC)CC2)cc1`, the growth is 98.3%.

With `COc1ccc(NC(=O)CSc2nc3ccccc3c(=O)n2CCc2ccccc2)cc1`, the growth was 91.6%.

Take `COc1ccc(-c2nnc(-c3c(-c4ccccc4)nc4ncccn34)o2)cc1OC`: the growth is 112%.

In the case of `COc1ccc2nc3cc(Cl)ccc3c(NCCNCC(C)O)c2c1` (stereo not drawn), the growth is 54.7%.

In the case of `CC(C)(C)NC/C(=C\c1ccccc1)C(=O)c1ccccc1`, the growth is -29.2% (active).

For `COc1ccc(-c2ccc3cc(C(=O)Nc4ccc(O)c(C(=O)/C=C/c5cc(OC)c(OC)c(OC)c5)c4)ccc3c2)cc1`, the growth is 106%.

Turning to `CCCCN(CCCC)c1cc(C(=O)CCCCCN)c2ccccc2n1`, the growth is 118%.

For `COc1ccc(NC(=O)Cc2nc3nc4sc(C)c(C)c4c(=O)n3[nH]2)cc1`, the growth is 115%.

Turning to `COc1cc(-c2nc(-c3nnc(-c4ccc(F)c(Cl)c4)o3)c3ccccn23)cc(OC)c1OC`, the growth was 41.4%.

As to `NC(=O)SCC(=O)Nc1ccc(S(N)(=O)=O)cc1`, the growth is 113%.

With `Nc1nccc(Nc2ccccc2)n1`, the growth is 116%.

As to `Oc1[nH]c2cc(Cl)ccc2c1/C=c1/ccc2c(c1)N=C(c1cc(F)cc(F)c1)N=2`, the growth was 40.1%.

Regarding `c1ccc2c(c1)oc1c3cccnc3ccc21`, the growth is 92.7%.

Consider `COc1ccc2c(c1)sc1nc(-c3ccccc3)c(-c3ccsc3)n12`, for which the growth was 60.7%.

With `CSc1cc(SC)ncn1`, the growth is 102%.

Take `COc1ccc2c(c1)sc1nc(-c3ccccc3)c(-c3ccc(O)c(OC)c3)n12`: the growth was 73.6%.

As for `CCCCCCCCCCCCCC[n+]1ccc(C(N)=O)cc1`, the growth is 43.3%.

With `CN1c2ccccc2[C@]2(Cc3ccccc3)Cc3ccccc3N[C@H]12`, the growth was 99.7%.

Regarding `CCN(CC)CCSCCCNc1c2ccc(Cl)cc2nc2ccc(OC)cc12`, the growth is -67% (active).

With `CC(=O)c1cc(Br)ccc1O`, the growth is 105%.

Regarding `COc1ccc(-c2nc3sccn3c2-c2nc3c([nH]2)C(=O)c2ccccc2C3=O)cc1`, the growth is 89.6%.

As for `N=C1c2nc3n(c2C(=O)c2nc4n(c21)CCCC4)CCCC3`, the growth was -67.2% (active).

`COc1ccc(-c2nc3ccccn3c2-c2nnc(-c3cc(OC)c(OC)c(OC)c3)o2)cc1`: the growth was 83.6%.

With `CCN(CC)CCOc1nc2ccc(OC)cc2c2c1-c1ccc(OC)cc1C2=O`, the growth was -12.6% (active).

Consider `CCCCCCCCN(CCCCCCCC)CCCCCCCCCN1CCCc2cc(OC)ccc21`, for which the growth is 101%.

As for `COc1ccc2c(c1)C(=O)c1c-2c(OCCN(C)C)nc2cc(OC)c(OC)cc12`, the growth was 112%.

As for `COc1ccc(/C(=C2\O[C@@H]([C@H]3COC(C)(C)O3)[C@H]3OC(C)(C)O[C@@H]23)c2cc(OC)c(OC)c(OC)c2)cc1O`, the growth is 59.6%.

As for `Nc1ccn(C2CC(O)C(CO)O2)c(=O)n1` (stereo not drawn), the growth was 120%.

`CC(C)=CCc1ccc(O)c(=O)cc1C(C)C`: the growth is 34.5%.

In the case of `COc1cc(NC(=O)CSc2nc3ccccc3c(=O)n2CCc2ccccc2)cc(OC)c1OC`, the growth is 37.5%.

The next experiment has as its system SK-MEL-2 melanoma. The description is as above. The conditions noted are these: 10 µM.
With `C=C(C(=O)c1ccccc1)C(NC(C)(C)C)c1ccccc1` (stereo not drawn), the growth is -13.9% (active).

In the case of `O=c1c2ccccc2nc(SCCN2CCCCC2)n1CCc1ccccc1`, the growth was 102%.

Take `N=c1c2c(-c3ccccc3)c(-c3ccccc3)n(Cc3ccccc3)c2ncn1CCCO`: the growth is 47%.

`COc1cc(/C=C2\Oc3cc(OCC(=O)c4ccccc4)ccc3C2=O)cc(OC)c1OC`: the growth was 122%.

As for `Cc1ccc(NC(=O)CSc2nc3ccccc3c(=O)n2CCc2ccccc2)c(C(=O)O)c1`, the growth is 89.8%.

Regarding `O=C(Nc1nc2ccc(F)cc2s1)c1cc(-c2ccc(F)cc2)n2nc(-c3ccccc3)cc2n1`, the growth was 111%.

As to `CN1CCCNc2c(c(=O)c2=O)NCCCN(C)CCCNc2c(c(=O)c2=O)NCCCN(C)CCCNc2c(c(=O)c2=O)NCCCN(C)CCCNc2c(c(=O)c2=O)NCCCN(C)CCCNc2c(c(=O)c2=O)NCCCN(C)CCCNc2c(c(=O)c2=O)NCCCN(C)CCCNc2c(c(=O)c2=O)NCCC1`, the growth was 76.6%.

On to `CCN1CCC2(CC1)OC(c1ccccc1)C(c1ccccc1)O2` (stereo not drawn), for which the growth is 105%.

As for `O=C(O)c1ccc(Cl)cc1Nc1ccc(F)cc1`, the growth was 93.4%.

Consider `CCCCCC(=O)c1ccc(OCCCN2CCN(C(=O)OCC)CC2)cc1`, for which the growth is 85.5%.

With `COc1ccc(NC(=O)CSc2nc3ccccc3c(=O)n2CCc2ccccc2)cc1`, the growth was 121%.

For the compound `COc1ccc(-c2nnc(-c3c(-c4ccccc4)nc4ncccn34)o2)cc1OC`, the growth was 96.3%.

Turning to `COc1ccc2nc3cc(Cl)ccc3c(NCCNCC(C)O)c2c1` (stereo not drawn), the growth was 31.1%.

On to `CC(C)(C)NC/C(=C\c1ccccc1)C(=O)c1ccccc1`, for which the growth was -64.3% (active).

Regarding `COc1ccc(-c2ccc3cc(C(=O)Nc4ccc(O)c(C(=O)/C=C/c5cc(OC)c(OC)c(OC)c5)c4)ccc3c2)cc1`, the growth is 99.5%.

Consider `CCCCN(CCCC)c1cc(C(=O)CCCCCN)c2ccccc2n1`, for which the growth was 87.9%.

For `COc1ccc(NC(=O)Cc2nc3nc4sc(C)c(C)c4c(=O)n3[nH]2)cc1`, the growth is 103%.

Turning to `COc1cc(-c2nc(-c3nnc(-c4ccc(F)c(Cl)c4)o3)c3ccccn23)cc(OC)c1OC`, the growth was 25.8%.

Regarding `NC(=O)SCC(=O)Nc1ccc(S(N)(=O)=O)cc1`, the growth was 111%.

Consider `Nc1nccc(Nc2ccccc2)n1`, for which the growth was 117%.

Turning to `Oc1[nH]c2cc(Cl)ccc2c1/C=c1/ccc2c(c1)N=C(c1cc(F)cc(F)c1)N=2`, the growth is 20.4%.

Take `c1ccc2c(c1)oc1c3cccnc3ccc21`: the growth is 96.9%.

As for `COc1ccc2c(c1)sc1nc(-c3ccccc3)c(-c3ccsc3)n12`, the growth is 5.47% (active).

Consider `CSc1cc(SC)ncn1`, for which the growth is 100%.

Turning to `COc1ccc2c(c1)sc1nc(-c3ccccc3)c(-c3ccc(O)c(OC)c3)n12`, the growth is 49.8%.

As to `CCCCCCCCCCCCCC[n+]1ccc(C(N)=O)cc1`, the growth is -32.4% (active).

Take `CN1c2ccccc2[C@]2(Cc3ccccc3)Cc3ccccc3N[C@H]12`: the growth was 95%.

For `CCN(CC)CCSCCCNc1c2ccc(Cl)cc2nc2ccc(OC)cc12`, the growth is -77.5% (active).

For `CC(=O)c1cc(Br)ccc1O`, the growth is 106%.

`COc1ccc(-c2nc3sccn3c2-c2nc3c([nH]2)C(=O)c2ccccc2C3=O)cc1`: the growth is 101%.

Turning to `N=C1c2nc3n(c2C(=O)c2nc4n(c21)CCCC4)CCCC3`, the growth was 82.7%.

Take `COc1ccc(-c2nc3ccccn3c2-c2nnc(-c3cc(OC)c(OC)c(OC)c3)o2)cc1`: the growth was 92.1%.

As for `CCN(CC)CCOc1nc2ccc(OC)cc2c2c1-c1ccc(OC)cc1C2=O`, the growth is 20.8%.

Take `CCCCCCCCN(CCCCCCCC)CCCCCCCCCN1CCCc2cc(OC)ccc21`: the growth is 101%.

`COc1ccc2c(c1)C(=O)c1c-2c(OCCN(C)C)nc2cc(OC)c(OC)cc12`: the growth is 54.3%.

`COc1ccc(/C(=C2\O[C@@H]([C@H]3COC(C)(C)O3)[C@H]3OC(C)(C)O[C@@H]23)c2cc(OC)c(OC)c(OC)c2)cc1O`: the growth was 103%.

In the case of `Nc1ccn(C2CC(O)C(CO)O2)c(=O)n1` (stereo not drawn), the growth is 87.8%.

On to `CC(C)=CCc1ccc(O)c(=O)cc1C(C)C`, for which the growth is 17.2%.

In the case of `COc1cc(NC(=O)CSc2nc3ccccc3c(=O)n2CCc2ccccc2)cc(OC)c1OC`, the growth is -2.19% (active).
